These results are taken from PubChem BioAssay.

A short description of test [1]: compounds binding Alexa647 anti-His antibody – biochemical, small-molecule microarray, 635 nm fluorescence, artefact control for SMM control protein annotation, primary screen (AID 1128).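 Further: score merges feature fluorescence with signal-to-noise for each printed compound spot.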 The settings on record: higher = more signal.
The test system of test [2] is Human papillomavirus type 1a E7 protein (residues 1-88). Description: HPV1a E7 small-molecule binders, primary screen, biochemical, small-molecule microarray, residues 1-88, 635 nm (AID 1129). The settings on record: small-molecule microarray binding, fluorescence 635 nm; higher = more signal.
The target of test [3] is Focal adhesion kinase 1 (Homo sapiens) (UniProt Q05397). Description: PTK2 protein binding on printed compound slides – biochemical, small-molecule microarray, 635/667 nm fluorescence, BSA, DTT, primary screen (AID 1130).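 Further: composite of spot emission at 667 nm and signal to noise over triplicate slides.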 The following applies: 635 nm fluorescence, higher = more signal.
Test [4] concerns Fibrinogen (Alexa647-labelled). Nature of the test: Alexa647-fibrinogen binding to printed small molecules – biochemical, small-molecule microarray, 635/667 nm fluorescence, artefact control for SMM control-protein annotation, profiling panel (AID 1131).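 Further: z-score merges 667 nm fluorescence with per-spot signal-to-noise over triplicate slides.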 The settings on record: fibrinogen-A647 binding fluorescence, higher = more signal.
Test [5] deals with Follistatin (Homo sapiens) (UniProt P19883). Nature of the test: FST protein binding to printed compounds – biochemical, small-molecule microarray, 635/667 nm fluorescence, primary screen (AID 1132). The following applies: 635 nm fluorescence, higher = more signal.
Test [6] concerns the target Fibroblast growth factor 2 (Homo sapiens) (UniProt P09038). Description: basic fibroblast growth factor binding to printed compounds – biochemical, small-molecule microarray, 635/667 nm fluorescence, primary screen (AID 1133). The settings on record: FGF2, fluorescence 635/667, higher = more signal.
A short description of test [7]: JC-1 mitochondrial potential readout, lung cancer cells – cell-based, A549, JC-1 fluorescence, basal, 24 h, 100 nL, profiling panel (AID 1138).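 Further: A549 lung adenocarcinoma cells under basal conditions with no added stimulus; test concentration not given here.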 The settings on record: higher = more signal.
For a further test, the system named is Lefty1. Nature of the test: Lefty1 protein binding to printed compounds – biochemical, small-molecule microarray, 635/667 nm fluorescence, primary screen (AID 1139). The following applies: fluorescence 635/667, higher = more signal.
Test [8] relates to wheat germ agglutinin (Triticum aestivum), Alexa647-labelled. Nature of the test: Alexa647-WGA lectin binding to printed small molecules – biochemical, small-molecule microarray, 635/667 nm fluorescence, artefact control for SMM control-protein annotation, profiling panel (AID 1140).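 Further: score merges 667 nm feature emission with signal to noise over triplicate slides.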 The following applies: WGA-A647 binding, 635 nm fluorescence, higher = more signal.
Test [9] concerns the target Luciferin 4-monooxygenase (Photinus pyralis) (UniProt P08659). Description: inhibition of purified Photinus pyralis luciferase – biochemical, luminescence, purified enzyme, 2006 set, primary screen (AID 1141).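 Further: cell-free assay with purified firefly luciferase at 100 ng per well in PBS; test concentration not given here.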 The following applies: purified firefly luciferase, SteadyGlo luminescence, 30 min; higher = more signal, called active from +8 up or from −8 down.
For test [10], the system named is Wnt5a (protein binding on small-molecule microarray). Description: small molecules binding Wnt5a protein – biophysical, small-molecule microarray, 635/667 nm fluorescence, primary screen (AID 1142).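 Further: fluorescence read at 667 nm with signal to noise per printed feature.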 The settings on record: 635 nm fluorescence, higher = more signal.
Test [11] in a line: ATP-based viability of Huh7 replicon cells – cell-based, CellTiter-Glo luminescence, basal, 48 h, cytotoxicity control for HCV replication inhibitor project, primary screen (AID 1143).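 Further: Huh7 hepatoma cells carrying a hepatitis C replication reporter with no stimulus; test concentration not given here.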 The settings on record: higher = more signal, called active from +8 up or from −8 down. In general terms: Replicon systems follow genome replication, usually without infectious particles.
Test [12] can be described thus: Pseudomonas biofilm growth suppression – PAO1 strain, BacTiter-Glo luminescence, LB-PBS, primary screen (AID 1144). The settings on record: P. aeruginosa PAO1 biofilm, 12 h, higher = more signal.
A short description of test [13]: basal CRE-LacZ reporter activity in PC12 – cell-based, unstimulated, primary screen (AID 1145). The following applies: no forskolin, luminescence, 4.5 h, higher = more signal, called active from +8 up or from −8 down.
Test [14] can be described thus: forskolin-driven CRE-LacZ activity in PC12 – cell-based, CRE-LacZ reporter, forskolin-stimulated, primary screen (AID 1146).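 Further: PC12 cells with 6xCRE LacZ reporter stimulated by forskolin 10 µM; beta-galactosidase reporter signal reflecting CREB driven transcription.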 The following applies: luminescence, 4.5 h, higher = more signal, called active from +8 up or from −8 down.
In test [15] the target is Streptavidin (Streptomyces avidinii) (UniProt P22629). Description: compounds binding control protein streptavidin – biophysical, small-molecule microarray, 635/667 nm fluorescence, artefact control for SMM compound annotation, primary screen (AID 1147).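 Further: signal reflects streptavidin binding to arrayed compounds as a control protein.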 The following applies: higher = more signal.
The nature of test [16]: probe aInhba binding on compound microarray – biochemical, small-molecule microarray, 635/667 nm fluorescence, primary screen (AID 1148).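 Further: score merges 667nm spot fluorescence with signal-to-noise for antibody binding to printed compounds.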 The following applies: higher = more signal.
Test [17] deals with Torsin-1A (Homo sapiens) (UniProt O14656). Description: TOR1A wild-type binding on microarray – cell lysate, small-molecule microarray, lysate, 635/667 nm, primary screen (AID 1149). The following applies: COS7 hTOR1A-WT lysate, 635 nm fluorescence, higher = more signal.
Test [18] shares this target. Nature of the test: torsin A mutant lysate binding on microarrays – cell lysate, small-molecule microarray, COS7 lysate, 635/667 nm fluorescence, primary screen (AID 1150).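 Further: score pools 667 nm emission and signal to noise measuring lysate protein binding.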 The settings on record: COS7 hTOR1A mutant lysate, 635 nm fluorescence, higher = more signal.
For test [19], the system named is Sonic hedgehog protein (Shh). Description: Sonic hedgehog microarray binding compounds – biochemical, small-molecule microarray, 635/667 nm fluorescence, primary screen (AID 1151).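 Further: Shh protein binding to compounds spotted on small-molecule microarray slides; score combines spot fluorescence intensity with signal-to-noise across triplicate slides.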 The following applies: 635 nm fluorescence, higher = more signal.

The source made the active and inactive calls. Unless noted, how the calls were made is not given here.

Sequence of Streptavidin (Streptomyces avidinii) (P22629 whole entry, looked up): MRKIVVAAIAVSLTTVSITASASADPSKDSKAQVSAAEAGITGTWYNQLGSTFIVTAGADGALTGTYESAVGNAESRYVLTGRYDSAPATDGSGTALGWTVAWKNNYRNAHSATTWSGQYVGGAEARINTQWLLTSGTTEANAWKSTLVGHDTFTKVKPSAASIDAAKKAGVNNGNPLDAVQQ
Sequence of Fibroblast growth factor 2 (Homo sapiens) (P09038 whole entry, looked up): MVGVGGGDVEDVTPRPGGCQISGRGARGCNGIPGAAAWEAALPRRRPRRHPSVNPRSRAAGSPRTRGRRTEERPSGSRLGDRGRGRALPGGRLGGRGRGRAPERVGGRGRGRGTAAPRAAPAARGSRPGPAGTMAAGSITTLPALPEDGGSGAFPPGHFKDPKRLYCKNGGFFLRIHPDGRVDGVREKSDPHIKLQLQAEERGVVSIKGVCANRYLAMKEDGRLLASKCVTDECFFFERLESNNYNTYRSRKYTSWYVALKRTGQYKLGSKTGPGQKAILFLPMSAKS
Sequence of Focal adhesion kinase 1 (Homo sapiens) (Q05397 whole entry, looked up): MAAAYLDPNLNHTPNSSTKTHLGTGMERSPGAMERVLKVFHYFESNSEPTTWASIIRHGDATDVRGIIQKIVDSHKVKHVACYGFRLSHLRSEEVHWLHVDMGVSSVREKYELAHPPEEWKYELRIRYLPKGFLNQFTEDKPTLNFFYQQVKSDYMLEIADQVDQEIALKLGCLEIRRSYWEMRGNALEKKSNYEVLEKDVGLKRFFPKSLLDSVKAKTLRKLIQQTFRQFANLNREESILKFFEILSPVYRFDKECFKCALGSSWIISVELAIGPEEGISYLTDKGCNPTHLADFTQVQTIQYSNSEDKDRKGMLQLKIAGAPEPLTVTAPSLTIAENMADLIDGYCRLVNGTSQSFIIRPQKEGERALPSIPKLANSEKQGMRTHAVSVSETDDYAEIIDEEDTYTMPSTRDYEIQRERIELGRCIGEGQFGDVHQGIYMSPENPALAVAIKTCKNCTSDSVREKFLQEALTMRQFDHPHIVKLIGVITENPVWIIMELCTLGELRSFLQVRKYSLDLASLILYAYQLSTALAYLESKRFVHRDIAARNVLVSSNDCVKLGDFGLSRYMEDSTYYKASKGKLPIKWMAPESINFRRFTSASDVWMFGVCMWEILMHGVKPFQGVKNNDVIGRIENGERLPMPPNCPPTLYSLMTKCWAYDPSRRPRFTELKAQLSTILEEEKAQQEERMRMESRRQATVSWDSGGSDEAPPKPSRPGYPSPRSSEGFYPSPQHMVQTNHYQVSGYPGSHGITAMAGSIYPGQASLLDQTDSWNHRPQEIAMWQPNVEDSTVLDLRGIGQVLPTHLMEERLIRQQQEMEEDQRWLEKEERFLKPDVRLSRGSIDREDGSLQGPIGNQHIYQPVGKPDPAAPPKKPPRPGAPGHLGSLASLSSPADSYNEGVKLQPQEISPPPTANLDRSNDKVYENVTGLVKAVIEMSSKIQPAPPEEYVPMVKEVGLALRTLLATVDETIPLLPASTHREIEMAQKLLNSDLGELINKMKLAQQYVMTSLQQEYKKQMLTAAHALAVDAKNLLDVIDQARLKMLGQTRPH
Sequence of Luciferin 4-monooxygenase (Photinus pyralis) (P08659 whole entry, looked up): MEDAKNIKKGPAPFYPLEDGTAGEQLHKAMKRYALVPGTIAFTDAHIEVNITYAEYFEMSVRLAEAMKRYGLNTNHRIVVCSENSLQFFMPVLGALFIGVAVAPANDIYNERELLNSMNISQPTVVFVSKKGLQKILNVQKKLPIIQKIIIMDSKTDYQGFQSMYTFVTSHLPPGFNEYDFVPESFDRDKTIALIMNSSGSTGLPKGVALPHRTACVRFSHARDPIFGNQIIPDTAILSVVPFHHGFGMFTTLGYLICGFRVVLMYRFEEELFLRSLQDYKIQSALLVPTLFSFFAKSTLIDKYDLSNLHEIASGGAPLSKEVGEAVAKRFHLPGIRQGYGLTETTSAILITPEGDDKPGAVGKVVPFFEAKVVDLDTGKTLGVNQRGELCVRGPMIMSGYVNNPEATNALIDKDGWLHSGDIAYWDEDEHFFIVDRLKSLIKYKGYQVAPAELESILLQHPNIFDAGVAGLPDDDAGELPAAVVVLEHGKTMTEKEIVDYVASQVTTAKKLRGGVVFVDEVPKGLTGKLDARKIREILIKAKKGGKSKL
Sequence of Follistatin (Homo sapiens) (P19883 whole entry, looked up): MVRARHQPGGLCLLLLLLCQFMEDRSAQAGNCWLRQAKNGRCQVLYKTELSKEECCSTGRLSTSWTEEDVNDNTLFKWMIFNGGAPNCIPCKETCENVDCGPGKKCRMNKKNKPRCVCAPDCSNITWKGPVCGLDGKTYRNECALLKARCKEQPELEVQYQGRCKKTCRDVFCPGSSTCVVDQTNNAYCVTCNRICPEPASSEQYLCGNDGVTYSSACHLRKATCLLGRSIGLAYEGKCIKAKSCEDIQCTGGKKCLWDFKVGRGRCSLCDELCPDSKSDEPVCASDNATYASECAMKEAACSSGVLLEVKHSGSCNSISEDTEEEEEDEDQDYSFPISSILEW
Sequence of Torsin-1A (Homo sapiens) (O14656 whole entry, looked up): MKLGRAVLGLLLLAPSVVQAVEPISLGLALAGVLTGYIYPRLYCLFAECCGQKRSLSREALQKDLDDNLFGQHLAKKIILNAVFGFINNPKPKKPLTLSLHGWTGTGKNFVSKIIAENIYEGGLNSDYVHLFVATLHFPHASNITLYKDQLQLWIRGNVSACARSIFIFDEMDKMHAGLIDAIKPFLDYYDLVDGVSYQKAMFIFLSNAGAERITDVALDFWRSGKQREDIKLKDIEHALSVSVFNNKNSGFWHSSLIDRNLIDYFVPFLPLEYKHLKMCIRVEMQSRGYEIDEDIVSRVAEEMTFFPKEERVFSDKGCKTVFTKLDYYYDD

Turning to `C[C@]1(C(=O)NC2CC2)c2ccccc2C(=O)N(Cc2cc(C(F)(F)F)cc(C(F)(F)F)c2)[C@H]1c1ccc(CO)cc1`, the composite z-score in test [1] is 1.86; in [2], 1.11; in test [3], -0.0326; in test [4] it was 0.657; in test [5], 1.31; in [6] it was 0.998. Also, the composite z-score with Lefty1 is 0.539; in test [8], 0.772; in [10], 0.46; in [15], 0.0956; in [16], 0.225; in the test with Torsin-1A (Homo sapiens) [17] it was 0.372. The composite z-score with Torsin-1A (Homo sapiens) [18] is 0.329; in test [19] it was -0.0874. Besides, the z-score in test [7] was 1.73; in [9] it was -1.07 (inactive); in test [11], -1.38 (inactive); in test [12] it was 0.501 (inactive); in test [13], -0.825 (inactive); in test [14] it was -1.25 (inactive).

`N#Cc1ccc(NN2C(C(O)c3c(F)cccc3Cl)C=CC3C(=O)N(c4ccccc4)C(=O)C32)cc1` (stereo not given): the composite z-score was found to be 2.29 in test [1]; 1.21 in test [2]; 0.377 in test [3]; 0.973 in test [4]; 1.23 in test [5]; 0.407 in [6]. In addition, the composite z-score in the test on Lefty1 is -0.0219; in test [8], 0.997; in test [10], 0.607; in test [15] it was 1.35; in [16], 0.419; with Torsin-1A (Homo sapiens) [17], 0.513. Besides, the composite z-score came to 1.35 in the test with Torsin-1A (Homo sapiens) [18] and 0.585 in [19]. Besides, the z-score was -0.36 in test [7]; -0.671 (inactive) in test [9]; 0.17 (inactive) in [11]; -1.11 (inactive) in test [12]; 0.622 (inactive) in test [13]; 0.201 (inactive) in test [14].

With `COc1ccc([Si](C)(C)[C@@H]2[C@@H](CC(=O)N3Cc4ccccc4C[C@H]3CO)O[C@]3(C(=O)N(C)c4c(Br)cc(C)cc43)[C@H]2C)cc1`, the composite z-score in test [1] turned out to be 0.333; in test [2], 1.13; in [3], 0.341; in test [4], 0.76; in test [5], 1.35; in [6], 1.65. The composite z-score is 1.56 with Lefty1; 1.03 in test [8]; 0.251 in test [10]; 0.813 in [15]; -0.0645 in [16]; 1.01 with Torsin-1A (Homo sapiens) [17]. Also, the composite z-score was found to be 1.19 with Torsin-1A (Homo sapiens) [18] and 2.14 in [19]. The z-score was 0.595 in test [7]; -0.178 (inactive) in test [9]; -5.91 (inactive) in test [11]; -1.41 (inactive) in test [12]; 6.12 (inactive) in [13]; 0.0739 (inactive) in test [14].

Turning to `CN1C(=O)C2C=CC(C(O)c3cc(C(F)(F)F)cc(C(F)(F)F)c3)N(N3CCCCC3)C2C1=O` (stereo not given), the composite z-score in [1] is 1.13; in test [2] it was 1.03; in [3], 0.428; in test [4], 0.62; in test [5], -0.165; in test [6], -0.397. The composite z-score with Lefty1 is -0.4; in test [8] it was 0.615; in test [10] it was 0.209; in test [15] it was -0.0121; in test [16], 0.0047; with Torsin-1A (Homo sapiens) [17], -0.083. Also, the composite z-score with Torsin-1A (Homo sapiens) [18] stood at 0.502; in test [19] it was 0.035. Moreover, the z-score in test [7] is -0.0918; in test [9], -1.48 (inactive); in [11], 0.401 (inactive); in test [12] it was -0.15 (inactive); in [13], 0.44 (inactive); in test [14], -0.411 (inactive).

Turning to `COCCCN1C(=O)[C@@]2(Cc3ccccc31)c1ccccc1C(=O)N(Cc1ccccc1C(F)(F)F)[C@H]2c1ccc(CO)cc1`, the composite z-score in test [1] is -0.169; in test [2], 0.439; in [3], 0.521; in [4] it was -0.371; in test [5], 1.26; in [6], 1.14. Besides, the composite z-score was 0.469 in the test on Lefty1; 0.101 in test [8]; 0.16 in test [10]; 0.147 in [15]; 0.331 in [16]; -0.0888 with Torsin-1A (Homo sapiens) [17]. The composite z-score with Torsin-1A (Homo sapiens) [18] was -0.0875; in test [19], 0.498. Besides, the z-score was 0.317 in test [7]; -0.259 (inactive) in test [9]; 0.287 (inactive) in [11]; -0.169 (inactive) in test [12]; -0.581 (inactive) in test [13]; 0.255 (inactive) in test [14].

In the case of `O=C1OCCC/C=C\[C@H]2OC34C=CCN(CCN5CCOCC5)C(=O)[C@H]3N(CCCO)C(=O)[C@@H]4C12` (stereo not given in full), the composite z-score in test [1] was -0.851; in test [2], -0.786; in test [3] it was -0.253; in test [4], -1.16; in test [5], -0.803; in test [6], -0.506. Besides, the composite z-score in the test with Lefty1 is -0.483; in test [8], 0.023; in [10], -0.196; in test [15], -0.388; in [16], -0.292; with Torsin-1A (Homo sapiens) [17], -0.222. Further, the composite z-score with Torsin-1A (Homo sapiens) [18] was 1.01; in test [19] it was -0.165. Further, the z-score is -0.278 in [7]; 0.266 (inactive) in test [9]; 0.732 (inactive) in test [11]; 1.46 (inactive) in test [12]; -0.484 (inactive) in test [13]; -0.947 (inactive) in test [14].
